D2 antag: D2 dopamine receptor (human) antagonism. HEK293 TREx D2 cells, calcium flux, dopamine EC80. inhibition, % at 10 µM. 2% of 340,000 active; in the data active = inhibition above about 30%; inactive = below that, where a call was filed; note: 0% is about no effect
Target sequence (P14416 whole entry, looked up): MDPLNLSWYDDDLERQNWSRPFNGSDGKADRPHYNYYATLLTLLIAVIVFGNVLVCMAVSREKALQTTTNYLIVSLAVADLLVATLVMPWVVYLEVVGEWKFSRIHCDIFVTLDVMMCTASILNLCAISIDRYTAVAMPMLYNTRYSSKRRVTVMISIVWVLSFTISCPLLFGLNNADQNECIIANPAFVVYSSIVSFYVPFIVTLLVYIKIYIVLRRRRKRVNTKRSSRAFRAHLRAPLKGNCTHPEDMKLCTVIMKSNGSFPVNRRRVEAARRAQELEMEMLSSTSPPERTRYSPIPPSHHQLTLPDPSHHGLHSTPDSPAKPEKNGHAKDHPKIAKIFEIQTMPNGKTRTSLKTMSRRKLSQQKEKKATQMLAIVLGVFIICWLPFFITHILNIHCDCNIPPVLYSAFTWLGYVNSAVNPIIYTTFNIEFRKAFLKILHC
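Tetracycline-induced HEK293 TREx cells expressing D2 receptor forced-coupled to calcium signalling, loaded with no-wash calcium dye. Compounds added and calcium flux read 180 s, then dopamine added at EC80 and read a further 180 s.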
D2 ag-1: activates the human D2 dopamine receptor; activation, % (concentration not given with the values); DiscoveRx PathHunter D2 beta-arrestin, luminescence, 90 min; 100% = 57 uM dopamine signal; 0.084% of 360,000 active; P14416; in the data active = activation above about 40%
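DiscoveRx PathHunter D2 beta-arrestin cells (2,100/well) attached overnight, then compound-stimulated 90 min at 37 C in HBSS/10 mM HEPES/0.1% Tween-20 buffer; beta-galactosidase complementation read by luminescence after 1 h at ambient temperature. Dopamine 57 uM final (EC100) as control.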
D2 PAM-1: human D2 receptor positive allosteric modulation; P14416; DiscoveRx D2 beta-arrestin cells, luminescence, 90 min; 100% = 57 uM dopamine signal; potentiation, % (no concentration beside the values); 0.23% of 360,000 active; in the data active = potentiation above about 50%
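D2 cells co-treated with compound plus 50 nM dopamine (EC20) for 90 min at 37 deg C to detect potentiation. Beta-arrestin recruitment was read as enzyme-fragment luminescence after 1 h at ambient temperature. Full response was set by 57 uM dopamine.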
D2 PAM-2: positively modulates the human D2 dopamine receptor allosterically; P14416; HEK293 T-REx D2, calcium flux, EC20 dopamine potentiation; potentiation, % at 10 µM; 0.34% of 340,000 active; AID 485347;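 active = potentiation over 3 SD above the plate norm, cut at about 30% in these data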; note: 0% is about no effect
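Primary screen. Calcium kinetics in induced HEK293 T-REx D2 cells: compound pre-addition 180 s, EC20 dopamine, 180 s more.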
D2 ag-2: agonists of human D2 dopamine receptor | P14416 | HEK293 T-REx D2 cells, calcium flux agonist mode | activation, % at 2 µM | 0.53% of 340,000 active | AID 485358;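 active = activation over 3 SD above normal in the single-dose calcium agonist read, cut at about 30% in these data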; note: 0% is about no effect
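Calcium-flux readout, 1 cycle/sec over 180 s following compound pin transfer, in inducible HEK293 Trex D2 cells (force-coupled); dopamine controls included. Positive calcium responses during this window marked compounds as potential agonists.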
Active calls of the source: *; ? = inconclusive; · = not tested or not shown. A selection: hits, their analogues and other compounds. The true share with any hit is near 2.4%.

SMILES	D2 antag	D2 ag-1	D2 PAM-1	D2 PAM-2	D2 ag-2
CCN(CC(=O)Nc1cc(Cl)ccc1C)C(=O)COc1ccccc1F	40*	-3	-28	4	-2
CC(C)N(Cc1nc(-c2ccc(Cl)cc2)no1)C(=O)c1ccc(C(C)(C)C)cc1	·	·	·	1	1
COc1ccc(C(C)=O)cc1CC(=O)Nc1ccccc1-c1ccccc1	-4	-6	4	31*	-1
COc1cccc(NC(=O)/C=C/c2ccc([N+](=O)[O-])cc2)c1	45*	1	-1	-20	-1
CC(=O)N1CCN(c2ccc(S(=O)(=O)N3CCCCC3)cn2)CC1	38*	0	8	3	1
Cc1ccccc1NC(=O)Cn1c(SCC(=O)Nc2ccc(F)cc2)nc2ccccc21	·	·	·	11	1
COc1ccc(CCNC(=O)c2nc(SCc3ccc(F)cc3)ncc2Cl)cc1OC	·	·	·	6	0
Cc1cc(=O)c2ccccc2n1Cc1ccccc1	-2	-4	-12	-3	-1
Cc1ccc(S(=O)(=O)N(CC(O)Cn2c3ccccc3c3ccccc32)c2cccc(C(=O)NCCO)c2)cc1 (stereo not given)	·	·	·	4	-1
Oc1ccc(Nc2nc(-c3ccc4ccccc4c3)cs2)cc1	3	·	·	-1	1
CC1=C(C(=O)Nc2ccc(Cl)cc2)C(C(C)C)n2nc(SCc3ccc(Cl)cc3)nc2N1 (stereo not given)	·	·	·	·	1
COc1ccc(CC(=O)OCC(=O)NCc2ccco2)cc1	36*	3	-7	-14	0
O=C(NNc1nc2c(F)cc(F)cc2s1)C1=COCCO1	39*	0	-1	2	-1
CCOC(=O)C1CCN(S(=O)(=O)CCNC(=O)c2ccc(F)cc2)CC1	30*	2	5	28	0
COCCCn1c(SCC(=O)Nc2ccccc2OC)nc2c(sc3ccccc32)c1=O	·	·	·	8	0
Cc1sc2nc(CSc3ccccc3)nc(NCCN(C)C)c2c1C	-5	-1	-38	-23	0
Cc1cc(C)cc(NC(=O)CSc2ccc(-c3ccccn3)nn2)c1	-2	3	-19	2	-1
CC1CCN(CCCOc2ccc(Br)cc2Cl)CC1	47*	0	-3	-34	2
COc1ccc(N2CCN(CCCNC(=O)Nc3ccccc3)CC2)cc1	-2	-1	-24	12	0
CCCNCC1COc2ccccc2O1 (stereo not given)	33*	0	-14	-29	13
COc1ccc(C(CNC(=O)COc2ccc(Cl)c(C)c2)N2CCCCC2)cc1 (stereo not given)	37*	0	-34	-27	0
COc1ccc(C(=O)NCC(=O)N/N=C/c2c(C)[nH]c3ccccc23)cc1	53*	1	-27	-4	-1
CC(C)Oc1ccc(CNC(=O)c2cc3ccccn3n2)cc1	·	·	·	-2	0
CCOC(=O)c1cc(-c2ccc(F)cc2)n(CCC(=O)Nc2nc3ccc(OC)cc3s2)c1C	·	·	·	19	0
CSc1ccccc1NC(=O)c1ccc(CN2CCOCC2)cc1	4	-1	-11	-4	-1
SMILES	D2 antag	D2 ag-1	D2 PAM-1	D2 PAM-2	D2 ag-2
Cc1ccc(S(=O)(=O)Nc2ccc3c(c2)C(=O)c2ccccc2-3)cc1	·	-7	-6	·	·
N#Cc1ccccc1Cn1c(=O)n(CCCC(=O)NCc2ccccc2Cl)c(=O)c2ccccc21	·	·	·	-8	1
COc1ccc(/C(N)=N/OC(=O)c2cccc([N+](=O)[O-])c2C)cc1OC	8	?	93*	11	1
Cc1ccc[n+](CC(=O)N2CCCc3ccccc32)c1	31*	3	-12	-16	1
O=C(N=NC(=O)c1ccc2c(O)n(C3CCCCC3)c(O)c2c1)c1cccnc1	-22	-5	-8	40*	1
O=C(N/C=C/n1cnc2cc(C(F)(F)F)ccc21)c1ccc(F)cc1	·	-1	-7	·	·
COCCn1nnnc1CN1CCSCC1	-11	3	-7	1	1
